In publication PMC9911399, “Two distinct binding modes provide the RNA-binding protein RbFox with extraordinary sequence specificity”:
Residue numbers refer to the chain shown, from its start. The full ranking holds about 16,000 sequences; the median of “ka relative to ugcaugu” is about 0.096, and the highest 2% start at about 0.35. The entries come from a sample that favours the highest values as a whole.

B1: GUAAAAU (DNA:RNA)
RNA: GGGAGACCGGAAUUCAGAUUGUCCGUAAAAUUUAAAUCCCGUCGUAGCCACCA
DNA 1: CAATCTGAATTCCGGTCTCCC
DNA 2: TGGTGGCTACGACGGGATT
B2: GGCCGCA (DNA:RNA)
RNA: B1 RNA with U26G, A27C, A28C, A29G, A30C, U31A
DNA 1: CAATCTGAATTCCGGTCTCCC
DNA 2: TGGTGGCTACGACGGGATT
B3: CCUGUUG (DNA:RNA)
RNA: GGGAGACCGGAAUUCAGAUUGUCCCCUGUUGUUAAAUCCCGUCGUAGCCACCA
DNA 1: CAATCTGAATTCCGGTCTCCC
DNA 2: TGGTGGCTACGACGGGATT
B4: AGGGCAC (DNA:RNA)
RNA: B3 RNA with C25A, C26G, U27G, U29C, U30A, G31C
DNA 1: CAATCTGAATTCCGGTCTCCC
DNA 2: TGGTGGCTACGACGGGATT
B5: UAGCUUA (DNA:RNA)
RNA: B3 RNA with C25U, C26A, U27G, G28C, G31A
DNA 1: CAATCTGAATTCCGGTCTCCC
DNA 2: TGGTGGCTACGACGGGATT
B6: GUUAGGG (DNA:RNA)
RNA: B1 RNA with A27U, A29G, A30G, U31G
DNA 1: CAATCTGAATTCCGGTCTCCC
DNA 2: TGGTGGCTACGACGGGATT
B7: ACCGGAG (DNA:RNA)
RNA: B3 RNA with C25A, U27C, U29G, U30A
DNA 1: CAATCTGAATTCCGGTCTCCC
DNA 2: TGGTGGCTACGACGGGATT
B8: AAUUGGC (DNA:RNA)
RNA: B3 RNA with C25A, C26A, G28U, U29G, U30G, G31C
DNA 1: CAATCTGAATTCCGGTCTCCC
DNA 2: TGGTGGCTACGACGGGATT
B9: ACCACUC (DNA:RNA)
RNA: B3 RNA with C25A, U27C, G28A, U29C, G31C
DNA 1: CAATCTGAATTCCGGTCTCCC
DNA 2: TGGTGGCTACGACGGGATT
B10: UGUCAUG (DNA:RNA)
RNA: B3 RNA with C25U, C26G, G28C, U29A
DNA 1: CAATCTGAATTCCGGTCTCCC
DNA 2: TGGTGGCTACGACGGGATT
B11: CGUCCUG (DNA:RNA)
RNA: B3 RNA with C26G, G28C, U29C
DNA 1: CAATCTGAATTCCGGTCTCCC
DNA 2: TGGTGGCTACGACGGGATT
B12: UGUCCUG (DNA:RNA)
RNA: B3 RNA with C25U, C26G, G28C, U29C
DNA 1: CAATCTGAATTCCGGTCTCCC
DNA 2: TGGTGGCTACGACGGGATT
B13: UGUAUCU (DNA:RNA)
RNA: B3 RNA with C25U, C26G, G28A, U30C, G31U
DNA 1: CAATCTGAATTCCGGTCTCCC
DNA 2: TGGTGGCTACGACGGGATT
B14: UAUGUCG (DNA:RNA)
RNA: B3 RNA with C25U, C26A, U30C
DNA 1: CAATCTGAATTCCGGTCTCCC
DNA 2: TGGTGGCTACGACGGGATT
B15: GGCUAUC (DNA:RNA)
RNA: B1 RNA with U26G, A27C, A28U, A30U, U31C
DNA 1: CAATCTGAATTCCGGTCTCCC
DNA 2: TGGTGGCTACGACGGGATT
B16: UGUUAUC (DNA:RNA)
RNA: B3 RNA with C25U, C26G, G28U, U29A, G31C
DNA 1: CAATCTGAATTCCGGTCTCCC
DNA 2: TGGTGGCTACGACGGGATT
B17: UGUCAUC (DNA:RNA)
RNA: B3 RNA with C25U, C26G, G28C, U29A, G31C
DNA 1: CAATCTGAATTCCGGTCTCCC
DNA 2: TGGTGGCTACGACGGGATT
B18: CUGUAUC (DNA:RNA)
RNA: B3 RNA with C26U, U27G, G28U, U29A, G31C
DNA 1: CAATCTGAATTCCGGTCTCCC
DNA 2: TGGTGGCTACGACGGGATT
B19: CGUCAUG (DNA:RNA)
RNA: B3 RNA with C26G, G28C, U29A
DNA 1: CAATCTGAATTCCGGTCTCCC
DNA 2: TGGTGGCTACGACGGGATT
B20: UGUUAUG (DNA:RNA)
RNA: B3 RNA with C25U, C26G, G28U, U29A
DNA 1: CAATCTGAATTCCGGTCTCCC
DNA 2: TGGTGGCTACGACGGGATT

Biological target: T1, RBFOX1 RRM RbFoxmut (Fox-RRM*) (Homo sapiens, UniProt Q9NWB1 109-208, R118D;E147R;N151S;E152T)
T1 sequence: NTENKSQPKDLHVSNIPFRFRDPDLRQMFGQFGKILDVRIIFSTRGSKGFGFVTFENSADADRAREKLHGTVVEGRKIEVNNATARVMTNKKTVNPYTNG
Experiment: EMSA; HiTS-Eq, 1 nM pool, 10 min; buffer printed only for the single-RNA assays: 10 mM Tris pH 7.5, 150 mM NaCl, 3.4 mM EDTA, 0.001% NP-40, 30 C
Details: tags: His6 N-terminal (pET28a); label: 5' 32P
Method in brief: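 Purified wild-type or mutant RbFox RRM at increasing concentrations was equilibrated with 1 nM of 5′-radiolabelled RNA carrying 7 randomized nucleotides for 10 min in 50 µL. Unbound RNA was separated by 8% native PAGE and sequenced. Relative association constants came from read-count changes of each RNA species compared with the control reaction, normalised to the cognate motif.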

Binder | binding signal
B1 | 0.0936 KA relative to UGCAUGU
B2 | 0.107 KA relative to UGCAUGU
B3 | 0.136 KA relative to UGCAUGU
B4 | 0.0707 KA relative to UGCAUGU
B5 | 0.134 KA relative to UGCAUGU
B6 | 0.0712 KA relative to UGCAUGU
B7 | 0.0806 KA relative to UGCAUGU
B8 | 0.114 KA relative to UGCAUGU
B9 | 0.0459 KA relative to UGCAUGU
B10 | 0.597 KA relative to UGCAUGU
B11 | 0.132 KA relative to UGCAUGU
B12 | 0.133 KA relative to UGCAUGU
B13 | 0.296 KA relative to UGCAUGU
B14 | 0.133 KA relative to UGCAUGU
B15 | 0.226 KA relative to UGCAUGU
B16 | 0.351 KA relative to UGCAUGU
B17 | 0.183 KA relative to UGCAUGU
B18 | 0.362 KA relative to UGCAUGU
B19 | 0.275 KA relative to UGCAUGU
B20 | 1.04 KA relative to UGCAUGU
